In PubChem BioAssay (Tox21):
Several values for one entry are separate records, joined by “and”; a condition that tells them apart may be missing. Equal values may be shown once. Results filed as inconclusive are left out. Some structures have more than one record in an assay (separate samples or runs), and their calls can disagree. Activity calls are given as the source filed them. Unless noted, calls come from the whole dose curve; as a rule, active = well fitted curve in the direction sought with a large enough effect in the repeat runs; inconclusive = weak or mixed curves; inactive = no such curve, though single readings can be large; an effect the other way counts as inactive or inconclusive.

Key:
[1] = target: Thyrotropin receptor (Homo sapiens) (UniProt P16473); assay: qHTS assay to identify small molecule antagonists of the thyroid stimulating hormone receptor (TSHR) signaling pathway (AID 1259385; calls by dose curve; note: nearly all actives have a fitted effect of over 20% in size)
How it was run: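 TSHR-HEK293 cells (800/well) plated 18 h, then compounds with Ro20-1724 and TSH at 1.5 ng/mL final, 30 min at room temperature. cAMP quantified by HTRF (cAMP-d2/anti-cAMP-cryptate, 1 h); 15 concentrations in triplicate.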

[2] = qHTS assay to identify small molecule agonists of the estrogen receptor alpha (ER-alpha) signaling pathway in the presence of an antagonist - cell viability counter screen (AID 1259386);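 note: series mostly up to about 92 µM; cells exposed to compounds for 22 h at 37 °C before the viability read; nearly all actives have a fitted effect of over 30% in size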
How it was run: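 Viability counter screen using VM7Luc4E2 (full-length ER-alpha, four ERE-luciferase). The cells were treated with compounds alongside ICI-182,780 10.0nM for 22hr, and live-cell protease fluorescence was quantified with CellTiter-Fluor.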

[3] = target: Progesterone receptor (Homo sapiens) (UniProt P06401); assay: qHTS assay to identify small molecule agonists of the progesterone receptor (PR) signaling pathway (AID 1346784; calls by dose curve; note: nearly all actives have a fitted effect of over 30% in size)
How it was run: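 Fluorescence from LiveBLAzer B/G FRET substrate cleavage (2 hr, RT) reported PR activation in PR-UAS-bla HEK 293T cells treated 16 hr at 37C/5% CO2 with compounds; medium contained 2% charcoal-stripped FBS.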

[4] = target: Progesterone receptor (Homo sapiens) (UniProt P06401); assay: qHTS assay to identify small molecule antagonists of the progesterone receptor (PR) signaling pathway (AID 1346795; active = well fitted inhibition curve with a large enough effect in the signal ratio in the repeat runs, not every such curve was filed as active; the % refers to the signal ratio; note: potency is the fitted concentration of half-maximal effect)
How it was run: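 Fluorescence intensity measured 2 hr after adding beta-lactamase FRET substrate to PR-UAS-bla HEK293T cells that had been co-treated 16 hr with compound and 1 nM R5020 (final concentration) in 2% charcoal-stripped FBS.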

[5] = qHTS assay to identify small molecule antagonists of the progesterone receptor (PR) signaling pathway - cell viability counter screen (AID 1346798); note: series mostly up to about 92 µM; nearly all actives have a fitted effect of over 50% in size
How it was run: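 CellTiter-Glo luminescence; PR-UAS-bla HEK293T, 3,000 cells/well; compound + R5020, 16 hr, 37C/5% CO2; 30 min RT before read.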

[6] = qHTS assay to identify small molecule agonists of the progesterone receptor (PR) signaling pathway - cell viability counter screen (AID 1346799; calls by dose curve; note: nearly all actives have a fitted effect of over 45% in size)
How it was run: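 In parallel with the beta-lactamase readout, cytotoxicity toward PR-UAS-bla HEK293T cells was measured by CellTiter-Glo luminescence following 16 hr compound incubation in 2% charcoal-stripped FBS medium.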

[7] = qHTS assay to identify small molecule antagonists of the TGF-beta/Smad signaling pathway - cell viability counter screen (AID 1346824); note: nearly all actives have a fitted effect of over 50% in size
How it was run: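 SBE-bla HEK 293T cells, incubated overnight, then compound plus 0.25 ng/mL TGF-beta1 (stock added) for 5 hr at 37 C. Viability was read in the same wells by CellTiter-Glo luminescence after 30 min at room temperature.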

[8] = qHTS assay to identify small molecule agonists of the TGF-beta/Smad signaling pathway - cell viability counter screen (AID 1346829); note: top concentration of the series differs between compounds; nearly all actives have a fitted effect of over 45% in size
How it was run: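 SBE-bla HEK 293T cells plated overnight, compound exposure 5 hr at 37 C. Viability read in the same wells by CellTiter-Glo luminescence after 30 min at room temperature, following the beta-lactamase read.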

[9] = qHTS assay to identify small molecule agonists of the TGF-beta/Smad signaling pathway (AID 1346859; active = well fitted activation curve with a large enough effect in the signal ratio in the repeat runs, not every such curve was filed as active; the % refers to the signal ratio; note: series mostly up to about 77 µM)
How it was run: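 After overnight seeding, SBE-bla HEK 293T cells are dosed with compounds in DMSO and kept 5 hr at 37 C, 5% CO2. LiveBLAzer-type FRET substrate is then applied for 2 hr at room temperature.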

[10] = target: Thyrotropin-releasing hormone receptor (Homo sapiens) (UniProt P34981); assay: qHTS assay to identify small molecule antagonists of the thyrotropin-releasing hormone receptor (TRHR) signaling pathway (AID 1346877; active = well fitted inhibition curve with a large enough effect in the repeat runs, not every such curve was filed as active; note: series mostly up to about 51 µM)
How it was run: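 Following an 18 h incubation at 37 °C and a 2 h calcium dye load, TRHR-HEK293 cells were exposed to compound (5 min, room temperature) and challenged with TRH, 1 nM final.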

[11] = target: Thyrotropin-releasing hormone receptor (Homo sapiens) (UniProt P34981); assay: qHTS assay to identify small molecule agonists of the thyrotropin-releasing hormone receptor (TRHR) signaling pathway (AID 1346891; calls by dose curve;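 note: HEK293 cells expressing TRHR with calcium dye readout; series mostly up to about 58 µM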)
How it was run: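 Compounds were tested as agonists at 15 concentrations, in triplicate, on TRHR-Hek293 cells; calcium-sensitive dye fluorescence was recorded for 3 min following addition.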

[12] = Human pregnane X receptor (PXR) small molecule agonists, qHTS cell viability counter screen (AID 1346977); note: nearly all actives have a fitted effect of over 50% in size
How it was run: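 Viability counter screen: CellTiter-Fluor signal in PXR-Luc HepG2 cells, 24hr compound exposure, 37C, 5% CO2.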

[13] = Caspase-3/7 induction in HepG2 cells by small molecules, qHTS assay (AID 1346978); note: nearly all actives have a fitted effect of over 15% in size
How it was run: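 Wild-type HepG2 cells, 2,000/well, settled 5 hr at 37 C and 5% CO2, then compound-treated for 17 hr; caspase-3/7 activity read by luminescent Caspase-Glo 3/7 after 30 min at room temperature.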

[14] = Caspase-3/7 induction in CHO-K1 cells by small molecules, qHTS cell viability counter screen (AID 1346979); note: nearly all actives have a fitted effect of over 35% in size; note: potency is the fitted concentration of half-maximal effect
How it was run: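 Viability readout by fluorescence (CellTiter-Fluor) on wild-type CHO-K1 cells exposed for 16hr at 37C and 5% CO2 to compounds delivered in DMSO; reagent incubated 1hr before reading.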

[15] = Caspase-3/7 induction in CHO-K1 cells by small molecules, qHTS assay (AID 1346980); note: nearly all actives have a fitted effect of over 15% in size
How it was run: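 Wild-type CHO-K1 cells exposed to compounds for 17hr at 37 C, 5% CO2. Caspase-3/7 activity then measured by Caspase-Glo 3/7 luminescence after 30min at room temperature.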

[16] = Caspase-3/7 induction in HepG2 cells by small molecules, qHTS cell viability counter screen (AID 1346981); note: nearly all actives have a fitted effect of over 30% in size; note: potency is the fitted concentration of half-maximal effect
How it was run: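 Viability determined by CellTiter-Fluor fluorescence in HepG2 wells also used for the luminescent Caspase-Glo 3/7 read. Compounds were present for 16 hr at 37 C, 5% CO2 before reagent addition.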

[17] = target: Nuclear receptor subfamily 1 group I member 2 (Homo sapiens) (UniProt O75469); assay: Human pregnane X receptor (PXR) small molecule agonists, qHTS assay (AID 1346982); note: nearly all actives have a fitted effect of over 35% in size; note: potency is the fitted concentration of half-maximal effect
How it was run: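 Compound-induced hPXR transactivation of a CYP3A4 luciferase reporter was scored in HepG2 PXR-Luc cells over 24 hr at 37 C, 5% CO2, by luminescence.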

[18] = target: Nuclear receptor subfamily 1 group I member 2 (Rattus norvegicus) (UniProt Q9R1A7); assay: Rat pregnane X receptor (rPXR) activation by small molecules, qHTS assay (AID 1346983); settings: rPXR luciferase reporter cells, One-Glo luminescence, 24 h; stronger effect = higher value; note: nearly all actives have a fitted effect of over 20% in size
How it was run: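 Cell-based rPXR activation assay: rPXR cells, 2,000 per well, rested 5hr at 37 C, then exposed to compounds in DMSO for 24 hr at 37 C. Luciferase activity read by One-Glo luminescence after 30 min at room temperature.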

[19] = target: Nuclear receptor subfamily 1 group I member 2 (Homo sapiens) (UniProt O75469); assay: CYP3A4 induction through human pregnane X receptor (PXR) by small molecules, qHTS assay (AID 1346984); note: nearly all actives have a fitted effect of over 40% in size
How it was run: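 Readings come from a luciferase reporter: DPX-2 cells, which are HepG2 cotransfected with PXR and a CYP3A4-promoter construct, were exposed to test compounds for 24 h at 37C before One-Glo detection.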

[20] = target: Nuclear receptor subfamily 1 group I member 2 (Homo sapiens) (UniProt O75469); assay: Human pregnane X receptor (PXR) activation by small molecules, qHTS assay (AID 1346985); note: nearly all actives have a fitted effect of over 40% in size
How it was run: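 DPX-2 cells (HepG2 co-transfected with a PXR response element and a CYP3A4-promoter luciferase construct) were seeded at 2,000 per well, rested 5 hr at 37C, then exposed to DMSO-dissolved compounds for 24 hr. Activation was read as luciferase luminescence.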
% is set by controls: 0 for no effect and ±100 for the full control effect.

Progesterone receptor (Homo sapiens), sequence (P06401 whole entry, looked up): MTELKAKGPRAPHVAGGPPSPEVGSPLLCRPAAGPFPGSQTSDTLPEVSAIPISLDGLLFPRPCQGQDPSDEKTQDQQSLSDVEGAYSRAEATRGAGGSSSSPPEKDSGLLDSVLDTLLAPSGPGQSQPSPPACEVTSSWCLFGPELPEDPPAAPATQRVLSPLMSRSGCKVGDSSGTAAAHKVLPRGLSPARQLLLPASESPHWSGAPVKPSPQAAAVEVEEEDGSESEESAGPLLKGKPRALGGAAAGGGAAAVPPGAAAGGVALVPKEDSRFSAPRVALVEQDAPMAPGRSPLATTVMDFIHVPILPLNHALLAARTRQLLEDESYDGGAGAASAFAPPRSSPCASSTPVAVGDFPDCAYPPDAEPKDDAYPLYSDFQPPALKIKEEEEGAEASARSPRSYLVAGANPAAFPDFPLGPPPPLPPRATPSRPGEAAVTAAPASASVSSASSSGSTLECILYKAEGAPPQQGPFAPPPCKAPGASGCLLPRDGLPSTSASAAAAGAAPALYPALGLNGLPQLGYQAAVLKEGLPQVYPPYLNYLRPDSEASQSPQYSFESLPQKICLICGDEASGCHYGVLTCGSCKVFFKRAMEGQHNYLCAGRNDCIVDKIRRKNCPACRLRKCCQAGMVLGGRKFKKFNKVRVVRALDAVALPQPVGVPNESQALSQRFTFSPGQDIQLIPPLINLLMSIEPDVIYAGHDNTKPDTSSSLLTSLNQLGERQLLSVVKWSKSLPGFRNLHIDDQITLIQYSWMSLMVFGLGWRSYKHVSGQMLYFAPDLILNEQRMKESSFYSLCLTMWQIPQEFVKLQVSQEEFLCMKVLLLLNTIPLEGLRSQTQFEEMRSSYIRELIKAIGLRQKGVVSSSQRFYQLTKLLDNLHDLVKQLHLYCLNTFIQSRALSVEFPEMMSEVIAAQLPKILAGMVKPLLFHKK
Thyrotropin receptor (Homo sapiens), sequence (P16473 whole entry, looked up): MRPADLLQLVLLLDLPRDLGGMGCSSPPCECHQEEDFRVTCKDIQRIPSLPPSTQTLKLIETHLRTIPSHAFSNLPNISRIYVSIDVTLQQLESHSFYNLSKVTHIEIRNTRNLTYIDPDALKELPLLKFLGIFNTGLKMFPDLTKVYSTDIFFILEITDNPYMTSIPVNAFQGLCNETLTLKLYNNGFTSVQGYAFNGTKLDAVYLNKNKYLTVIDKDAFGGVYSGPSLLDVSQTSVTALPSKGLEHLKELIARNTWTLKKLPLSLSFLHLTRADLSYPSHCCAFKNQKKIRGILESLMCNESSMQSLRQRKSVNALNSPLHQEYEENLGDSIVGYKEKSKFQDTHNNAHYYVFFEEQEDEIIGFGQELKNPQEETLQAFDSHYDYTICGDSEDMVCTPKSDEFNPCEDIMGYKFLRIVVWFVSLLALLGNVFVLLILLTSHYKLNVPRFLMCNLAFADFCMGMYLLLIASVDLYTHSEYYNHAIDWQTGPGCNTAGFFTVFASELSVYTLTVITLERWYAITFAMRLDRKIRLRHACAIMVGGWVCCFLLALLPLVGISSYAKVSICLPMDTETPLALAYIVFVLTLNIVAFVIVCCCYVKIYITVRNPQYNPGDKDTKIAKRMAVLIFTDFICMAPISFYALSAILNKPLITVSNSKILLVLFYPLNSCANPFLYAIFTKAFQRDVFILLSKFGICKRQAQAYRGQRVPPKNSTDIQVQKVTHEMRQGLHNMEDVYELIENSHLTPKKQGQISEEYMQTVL
Nuclear receptor subfamily 1 group I member 2 (Rattus norvegicus), sequence (Q9R1A7 whole entry, looked up): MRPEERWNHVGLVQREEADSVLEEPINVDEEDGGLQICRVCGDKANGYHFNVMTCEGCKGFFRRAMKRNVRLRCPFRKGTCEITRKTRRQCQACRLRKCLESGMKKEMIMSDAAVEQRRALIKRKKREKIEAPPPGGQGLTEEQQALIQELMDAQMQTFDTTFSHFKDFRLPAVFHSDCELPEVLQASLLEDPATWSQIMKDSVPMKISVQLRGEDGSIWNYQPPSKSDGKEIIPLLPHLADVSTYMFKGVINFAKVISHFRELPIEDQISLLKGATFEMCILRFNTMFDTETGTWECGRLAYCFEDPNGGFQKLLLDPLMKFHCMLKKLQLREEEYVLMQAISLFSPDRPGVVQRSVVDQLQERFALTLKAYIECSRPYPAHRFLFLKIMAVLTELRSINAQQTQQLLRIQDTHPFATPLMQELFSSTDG
Nuclear receptor subfamily 1 group I member 2 (Homo sapiens), sequence (O75469 whole entry, looked up): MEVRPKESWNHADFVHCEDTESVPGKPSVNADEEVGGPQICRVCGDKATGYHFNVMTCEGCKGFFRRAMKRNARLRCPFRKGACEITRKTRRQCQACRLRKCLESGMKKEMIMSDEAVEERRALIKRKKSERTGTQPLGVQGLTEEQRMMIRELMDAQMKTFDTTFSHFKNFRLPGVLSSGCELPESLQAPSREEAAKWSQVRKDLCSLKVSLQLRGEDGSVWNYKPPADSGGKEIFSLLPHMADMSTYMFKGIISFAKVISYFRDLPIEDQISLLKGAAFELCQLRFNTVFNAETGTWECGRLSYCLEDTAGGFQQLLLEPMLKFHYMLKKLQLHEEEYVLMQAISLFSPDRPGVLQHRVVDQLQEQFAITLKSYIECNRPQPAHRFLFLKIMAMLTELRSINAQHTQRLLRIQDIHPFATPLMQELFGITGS
Thyrotropin-releasing hormone receptor (Homo sapiens), sequence (P34981 whole entry, looked up): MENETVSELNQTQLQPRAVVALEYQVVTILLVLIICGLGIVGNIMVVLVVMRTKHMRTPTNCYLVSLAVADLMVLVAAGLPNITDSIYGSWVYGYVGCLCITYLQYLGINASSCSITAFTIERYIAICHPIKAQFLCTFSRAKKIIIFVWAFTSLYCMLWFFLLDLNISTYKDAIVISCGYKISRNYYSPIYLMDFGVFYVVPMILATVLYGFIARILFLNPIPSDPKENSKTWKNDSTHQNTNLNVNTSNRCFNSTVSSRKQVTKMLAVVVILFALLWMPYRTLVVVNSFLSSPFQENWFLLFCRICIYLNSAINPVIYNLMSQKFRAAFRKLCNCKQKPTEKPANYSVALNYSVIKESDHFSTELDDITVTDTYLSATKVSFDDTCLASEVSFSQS

COC(=O)CCCC(=O)OC
inactive: outcome [1] | Potency [2] | Potency [3] | Potency [4] | outcome [5] | outcome [6] | outcome [7] | outcome [8] | outcome [9] | outcome [10] | outcome [11] | Potency [12] | Potency [13] | outcome [15] | Potency [16] | Potency [17]
54 µM (active) and inactive: Potency [14]

O=C1c2ccccc2CCc2ccccc21
inactive: outcome [1] | Potency [2] | Potency [3] | outcome [5] | outcome [6] | outcome [7] | outcome [9] | outcome [10] | outcome [11] | Potency [12] | Potency [14] | outcome [15] | Potency [16]
active: Potency [4] 27.9 µM
55.6 µM (active) and inactive: Potency [17]

CCOCC(=O)O
inactive: outcome [1] | Potency [2] | Potency [3] | Potency [4] | outcome [5] | outcome [6] | outcome [7] | outcome [8] | Potency [12] | Potency [14] | outcome [15] | Potency [16] | Potency [17]

CCNC(=S)NCC
inactive: outcome [1] | Potency [2] | Potency [3] | Potency [4] | outcome [5] | outcome [6] | outcome [7] | outcome [9] | outcome [10] | outcome [11] | Potency [12] | Potency [14] | outcome [15] | Potency [16] | Potency [17]

CN1C(=O)CC[C@H]1c1cccnc1
inactive: outcome [1] | Potency [2] | Potency [3] | Potency [4] | outcome [5] | outcome [6] | outcome [7] | outcome [8] | outcome [10] | outcome [11] | Potency [12] | Potency [14] | outcome [15] | Potency [16] | max activation [18] -3.2%

CC(=O)OCc1ccccc1
inactive: outcome [1] | Potency [2] | Potency [3] | Potency [4] | outcome [5] | outcome [6] | outcome [7] | outcome [8] | outcome [9] | outcome [10] | outcome [11] | Potency [12] | Potency [13] | Potency [14] | outcome [15] | Potency [16] | Potency [17]

CN(C)c1ccc(O)c2c1C[C@H]1C[C@H]3[C@H](N(C)C)C(=O)C(C(N)=O)=C(O)[C@@]3(O)C(=O)C1=C2O
active: Potency [14] 68.6 µM and 29.8 µM | Potency [16] 54.5 µM and 29.8 µM
inactive: outcome [1] | Potency [2] | Potency [3] | Potency [4] | outcome [5] | outcome [6] | outcome [8] | outcome [10] | outcome [11] | Potency [12] | outcome [15] | Potency [17] | max activation [18] -2.35% | Potency [19] | outcome [20]

CCCCCCCCCCCCCCCCO
inactive: outcome [1] | Potency [2] | Potency [3] | Potency [4] | outcome [5] | outcome [6] | outcome [8] | outcome [10] | outcome [11] | Potency [12] | Potency [13] | Potency [14] | outcome [15] | Potency [16] | Potency [17] | max activation [18] -1.74% | Potency [19] | outcome [20]

CC(=O)OCc1ccco1
60.8 µM (active) and inactive: Potency [17]
15.3 µM (active) and inactive: Potency [14]
inactive: outcome [1] | Potency [2] | Potency [3] | Potency [4] | outcome [6] | outcome [7] | outcome [8] | Potency [12] | outcome [15] | Potency [16]

CCCCCCO
inactive: outcome [1] | Potency [2] | Potency [3] | Potency [4] | outcome [5] | outcome [6] | outcome [9] | outcome [10] | outcome [11] | Potency [12] | Potency [13] | Potency [14] | outcome [15] | Potency [16] | Potency [17]

CC(C)(Oc1ccc(CCNC(=O)c2ccc(Cl)cc2)cc1)C(=O)O
inactive: outcome [1] | Potency [2] | Potency [3] | Potency [4] | outcome [5] | outcome [6] | outcome [9] | outcome [10] | outcome [11] | Potency [12] | Potency [13] | Potency [14] | outcome [15] | Potency [16] | Potency [17] | max activation [18] -0.19% | Potency [19] | outcome [20]

CN(C)c1ccc(Cc2ccc(N(C)C)cc2)cc1
inactive: outcome [1] | Potency [2] | Potency [3] | Potency [4] | outcome [5] | outcome [7] | outcome [9] | outcome [10] | outcome [11] | Potency [12] | Potency [13] | outcome [15] | Potency [16]
active: Potency [17] 30.8 µM and 43.3 µM

COc1ccc(C)cc1N
inactive: outcome [1] | Potency [2] | Potency [3] | Potency [4] | outcome [5] | outcome [6] | outcome [8] | outcome [9] | outcome [10] | outcome [11] | Potency [12] | Potency [14] | outcome [15] | Potency [16] | Potency [17]

O=C(O)c1ccc(C(=O)O)c(C(=O)O)c1
inactive: outcome [1] | Potency [2] | Potency [3] | Potency [4] | outcome [6] | outcome [7] | outcome [8] | outcome [9] | outcome [10] | outcome [11] | Potency [12] | Potency [14] | outcome [15] | Potency [16] | Potency [17]

CC(C)CCCCCCCOC(=O)CCCCC(=O)OCCCCCCCC(C)C
inactive: outcome [1] | Potency [2] | Potency [3] | Potency [4] | outcome [5] | outcome [6] | outcome [9] | outcome [10] | outcome [11] | Potency [12] | Potency [13] | Potency [14] | outcome [15] | Potency [16]
50.4 µM (active) and inactive: Potency [17]

CCNc1ccccc1
inactive: outcome [1] | Potency [2] | Potency [3] | Potency [4] | outcome [5] | outcome [6] | outcome [8] | Potency [12] | Potency [14] | outcome [15] | Potency [16] | Potency [17]

CCc1ccccc1CC
inactive: outcome [1] | Potency [2] | Potency [3] | Potency [4] | outcome [5] | outcome [6] | outcome [7] | outcome [10] | outcome [11] | Potency [12] | Potency [14] | outcome [15] | Potency [16] | Potency [17]

CC(C)CC(=O)CC(C)CC(C)C (stereo unspecified)
inactive: outcome [1] | Potency [2] | Potency [3] | Potency [4] | outcome [6] | outcome [7] | outcome [8] | outcome [10] | outcome [11] | Potency [12] | Potency [14] | outcome [15] | Potency [16] | Potency [17]
